Of roughly 7,900 targets only a part is listed; those with a hit were picked by preference. About 0.6% of all pairs of compound and target were hits. Values without a mark were called inactive.
Legend:
Experiment in all cases: log2 fold change, soluble protein after heating vs DMSO (PISA); higher = thermal stabilisation; K562 cells, 10 uM, 30 min; active = over 0.2 and 3.5 SD of the protein, either way, in both replicates (recomputed)
bafetinib = compound: Cc1ccc(NC(=O)c2ccc(CN3CC[C@H](N(C)C)C3)c(C(F)(F)F)c2)cc1Nc1nccc(-c2cncnc2)n1 [bafetinib]
In short: (§1)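 K562 cells (2×10^6 cells/mL) were treated with 10 μM compound for 30 min, and aliquots were heated for 3 min over 48°C-58°C. Pooled aliquots were extracted in PBS with 0.5% NP-40 at 4°C, and the supernatant after 21,000xg for 90 min was measured by TMTpro 16plex LC-MS/MS with channel sums equalised. Reported thermal stability, relative to control samples and from duplicates, is a log2 fold change.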

[1] = compound: Cc1cccc(CC(=O)N2CCc3c2ccc(-c2cn(C)c4ncnc(N)c24)c3F)n1
In short: as §1

nilotinib = compound: Cc1cn(-c2cc(NC(=O)c3ccc(C)c(Nc4nccc(-c5cccnc5)n4)c3)cc(C(F)(F)F)c2)cn1 [nilotinib]
In short: as §1

[2] = compound: Cc1nc(Nc2n[nH]c3c2CN(C(=O)N[C@H](CN(C)C)c2ccccc2)C3(C)C)c2sccc2n1
In short: as §1

dasatinib = compound: Cc1nc(Nc2ncc(C(=O)Nc3c(C)cccc3Cl)s2)cc(N2CCN(CCO)CC2)n1 [dasatinib]
In short: as §1

[3] = compound: Cc1ncc(-c2ccnc(Nc3ccc(S(C)(=O)=O)cc3)n2)n1C(C)C
In short: as §1

[4] = compound: Cn1cc(-c2ccc3c(c2)CCN3C(=O)Cc2cccc(C(F)(F)F)c2)c2c(N)ncnc21
In short: as §1

[5] = compound: Cn1cc(-c2ccc3nnc(C(F)(F)c4ccc5ncccc5c4)n3n2)cn1
In short: as §1

tipifarnib = compound: Cn1cncc1[C@@](N)(c1ccc(Cl)cc1)c1ccc2c(c1)c(-c1cccc(Cl)c1)cc(=O)n2C [tipifarnib]
In short: as §1

mubritinib = compound: FC(F)(F)c1ccc(/C=C/c2nc(COc3ccc(CCCCn4ccnn4)cc3)co2)cc1 [mubritinib]
In short: as §1

Sequence of UniProt Q07666 (Q07666 whole entry, looked up): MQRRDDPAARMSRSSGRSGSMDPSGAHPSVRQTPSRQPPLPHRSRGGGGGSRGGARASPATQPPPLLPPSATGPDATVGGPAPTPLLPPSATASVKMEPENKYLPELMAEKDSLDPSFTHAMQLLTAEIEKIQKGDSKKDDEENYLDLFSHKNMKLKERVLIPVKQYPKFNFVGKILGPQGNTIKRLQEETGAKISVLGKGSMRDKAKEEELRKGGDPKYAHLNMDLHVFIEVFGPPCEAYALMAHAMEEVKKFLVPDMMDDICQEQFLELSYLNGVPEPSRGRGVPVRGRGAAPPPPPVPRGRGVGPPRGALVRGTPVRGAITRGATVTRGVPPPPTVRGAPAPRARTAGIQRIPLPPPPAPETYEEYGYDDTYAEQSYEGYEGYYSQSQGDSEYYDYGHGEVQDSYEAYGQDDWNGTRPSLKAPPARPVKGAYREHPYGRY
Sequence of UniProt P29966 (P29966 whole entry, looked up): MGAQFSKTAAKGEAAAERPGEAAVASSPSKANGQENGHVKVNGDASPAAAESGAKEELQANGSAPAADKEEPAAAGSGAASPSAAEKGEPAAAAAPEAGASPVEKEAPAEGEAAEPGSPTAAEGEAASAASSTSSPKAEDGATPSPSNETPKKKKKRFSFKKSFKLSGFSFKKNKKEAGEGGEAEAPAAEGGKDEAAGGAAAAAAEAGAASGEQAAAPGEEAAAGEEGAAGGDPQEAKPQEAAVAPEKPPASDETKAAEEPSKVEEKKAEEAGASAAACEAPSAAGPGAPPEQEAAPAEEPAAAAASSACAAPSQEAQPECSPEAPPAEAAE
Sequence of UniProt Q96AQ8 (Q96AQ8 whole entry, looked up): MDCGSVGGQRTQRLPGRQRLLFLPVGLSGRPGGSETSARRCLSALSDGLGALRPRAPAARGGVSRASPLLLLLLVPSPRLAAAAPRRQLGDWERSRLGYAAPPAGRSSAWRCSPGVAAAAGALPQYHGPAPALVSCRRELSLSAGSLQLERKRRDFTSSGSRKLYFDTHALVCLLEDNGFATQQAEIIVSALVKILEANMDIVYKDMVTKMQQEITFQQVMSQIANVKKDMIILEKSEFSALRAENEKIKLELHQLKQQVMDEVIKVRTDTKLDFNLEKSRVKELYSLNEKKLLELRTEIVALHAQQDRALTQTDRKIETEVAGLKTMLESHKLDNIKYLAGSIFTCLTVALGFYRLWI
Sequence of UniProt Q9Y383 (Q9Y383 whole entry, looked up): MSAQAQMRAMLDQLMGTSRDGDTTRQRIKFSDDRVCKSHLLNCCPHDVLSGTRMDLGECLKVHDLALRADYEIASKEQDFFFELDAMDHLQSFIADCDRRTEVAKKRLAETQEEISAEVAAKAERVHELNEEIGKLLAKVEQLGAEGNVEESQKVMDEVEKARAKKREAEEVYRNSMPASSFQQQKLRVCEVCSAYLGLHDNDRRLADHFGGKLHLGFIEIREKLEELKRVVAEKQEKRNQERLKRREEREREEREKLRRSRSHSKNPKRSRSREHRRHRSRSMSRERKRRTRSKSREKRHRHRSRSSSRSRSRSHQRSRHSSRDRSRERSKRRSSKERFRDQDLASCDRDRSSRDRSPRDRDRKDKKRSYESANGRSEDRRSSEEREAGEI
Sequence of UniProt Q13257 (Q13257 whole entry, looked up): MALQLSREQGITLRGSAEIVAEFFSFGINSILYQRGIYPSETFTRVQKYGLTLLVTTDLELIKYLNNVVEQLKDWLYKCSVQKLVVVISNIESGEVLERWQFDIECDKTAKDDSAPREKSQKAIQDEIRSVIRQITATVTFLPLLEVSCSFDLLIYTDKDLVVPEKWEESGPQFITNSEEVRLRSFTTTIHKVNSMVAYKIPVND
Sequence of UniProt P11717 (P11717 whole entry, looked up): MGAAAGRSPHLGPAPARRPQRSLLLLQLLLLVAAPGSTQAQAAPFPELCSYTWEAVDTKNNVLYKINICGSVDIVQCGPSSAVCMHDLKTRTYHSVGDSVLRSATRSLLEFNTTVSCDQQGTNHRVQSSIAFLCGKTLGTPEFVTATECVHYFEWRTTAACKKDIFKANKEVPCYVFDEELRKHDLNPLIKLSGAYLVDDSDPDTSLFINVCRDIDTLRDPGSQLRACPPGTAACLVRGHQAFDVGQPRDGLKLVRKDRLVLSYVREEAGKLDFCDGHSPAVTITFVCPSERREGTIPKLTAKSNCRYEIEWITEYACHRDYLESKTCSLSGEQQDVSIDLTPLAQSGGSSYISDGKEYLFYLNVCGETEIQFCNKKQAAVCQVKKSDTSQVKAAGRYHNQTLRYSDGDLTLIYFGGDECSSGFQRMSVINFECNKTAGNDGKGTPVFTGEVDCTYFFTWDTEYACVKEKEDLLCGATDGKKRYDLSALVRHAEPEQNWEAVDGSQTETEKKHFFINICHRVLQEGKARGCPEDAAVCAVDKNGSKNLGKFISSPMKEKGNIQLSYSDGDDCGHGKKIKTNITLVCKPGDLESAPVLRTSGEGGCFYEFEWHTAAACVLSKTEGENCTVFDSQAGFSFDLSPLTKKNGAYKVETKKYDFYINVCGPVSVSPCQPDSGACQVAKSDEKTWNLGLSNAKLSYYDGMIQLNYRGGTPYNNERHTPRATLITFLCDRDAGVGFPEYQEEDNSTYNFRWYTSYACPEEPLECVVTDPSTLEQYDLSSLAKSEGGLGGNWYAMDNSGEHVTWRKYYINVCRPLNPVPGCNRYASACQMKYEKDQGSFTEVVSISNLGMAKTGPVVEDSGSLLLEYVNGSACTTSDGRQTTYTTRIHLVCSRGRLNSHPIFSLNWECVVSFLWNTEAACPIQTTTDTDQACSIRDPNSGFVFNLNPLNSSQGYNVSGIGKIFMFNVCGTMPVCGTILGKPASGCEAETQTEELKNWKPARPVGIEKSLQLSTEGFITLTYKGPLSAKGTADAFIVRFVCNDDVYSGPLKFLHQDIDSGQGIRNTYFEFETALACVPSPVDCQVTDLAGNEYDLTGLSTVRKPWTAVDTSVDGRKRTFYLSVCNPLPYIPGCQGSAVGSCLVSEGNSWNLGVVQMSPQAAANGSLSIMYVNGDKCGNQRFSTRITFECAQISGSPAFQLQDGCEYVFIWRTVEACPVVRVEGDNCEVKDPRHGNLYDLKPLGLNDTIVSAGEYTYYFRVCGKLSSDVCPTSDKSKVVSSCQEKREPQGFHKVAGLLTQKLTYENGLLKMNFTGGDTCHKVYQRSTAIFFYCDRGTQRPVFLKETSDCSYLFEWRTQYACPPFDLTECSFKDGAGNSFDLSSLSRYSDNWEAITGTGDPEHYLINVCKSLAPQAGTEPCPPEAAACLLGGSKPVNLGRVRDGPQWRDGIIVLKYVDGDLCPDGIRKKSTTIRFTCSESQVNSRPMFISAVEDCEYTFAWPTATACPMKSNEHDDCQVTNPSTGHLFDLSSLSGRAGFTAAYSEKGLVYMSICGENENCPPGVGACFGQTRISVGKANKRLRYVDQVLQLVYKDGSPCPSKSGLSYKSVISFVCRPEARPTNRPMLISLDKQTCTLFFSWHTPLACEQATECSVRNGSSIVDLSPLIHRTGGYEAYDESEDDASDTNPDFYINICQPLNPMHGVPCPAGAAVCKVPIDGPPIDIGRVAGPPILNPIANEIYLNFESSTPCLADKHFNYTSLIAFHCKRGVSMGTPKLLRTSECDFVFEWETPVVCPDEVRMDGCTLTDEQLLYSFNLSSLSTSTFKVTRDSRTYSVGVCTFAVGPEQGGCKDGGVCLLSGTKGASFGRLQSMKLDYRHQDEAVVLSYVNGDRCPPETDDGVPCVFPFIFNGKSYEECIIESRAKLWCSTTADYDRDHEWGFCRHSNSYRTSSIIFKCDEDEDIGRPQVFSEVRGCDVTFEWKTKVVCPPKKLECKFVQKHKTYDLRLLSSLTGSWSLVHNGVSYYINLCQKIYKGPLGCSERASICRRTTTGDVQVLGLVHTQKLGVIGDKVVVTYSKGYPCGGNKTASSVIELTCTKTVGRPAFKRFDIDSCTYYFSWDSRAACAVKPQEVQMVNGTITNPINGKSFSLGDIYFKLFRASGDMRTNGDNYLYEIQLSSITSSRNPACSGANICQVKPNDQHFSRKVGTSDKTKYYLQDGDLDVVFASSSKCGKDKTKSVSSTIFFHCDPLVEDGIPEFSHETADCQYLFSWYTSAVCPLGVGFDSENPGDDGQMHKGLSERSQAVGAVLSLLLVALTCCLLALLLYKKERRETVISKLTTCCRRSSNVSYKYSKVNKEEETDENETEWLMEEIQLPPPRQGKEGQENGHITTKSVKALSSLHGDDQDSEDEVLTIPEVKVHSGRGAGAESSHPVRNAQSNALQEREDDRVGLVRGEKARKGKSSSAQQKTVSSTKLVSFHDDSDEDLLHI
Sequence of UniProt P23368 (P23368 whole entry, looked up): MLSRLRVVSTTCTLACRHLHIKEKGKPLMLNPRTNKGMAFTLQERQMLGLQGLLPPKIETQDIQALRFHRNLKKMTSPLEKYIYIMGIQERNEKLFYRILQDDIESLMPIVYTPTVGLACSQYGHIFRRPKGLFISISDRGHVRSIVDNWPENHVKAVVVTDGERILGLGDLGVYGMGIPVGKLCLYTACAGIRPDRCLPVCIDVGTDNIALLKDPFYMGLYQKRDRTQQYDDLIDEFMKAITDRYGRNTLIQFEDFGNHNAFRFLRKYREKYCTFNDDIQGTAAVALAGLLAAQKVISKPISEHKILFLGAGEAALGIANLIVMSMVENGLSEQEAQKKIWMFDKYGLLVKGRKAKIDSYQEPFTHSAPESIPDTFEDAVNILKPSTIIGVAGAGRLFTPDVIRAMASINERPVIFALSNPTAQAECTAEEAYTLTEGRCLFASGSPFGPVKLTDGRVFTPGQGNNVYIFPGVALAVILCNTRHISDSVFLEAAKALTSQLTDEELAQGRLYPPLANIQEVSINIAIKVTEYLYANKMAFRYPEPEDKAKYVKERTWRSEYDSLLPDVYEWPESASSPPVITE
Sequence of UniProt P14174 (P14174 whole entry, looked up): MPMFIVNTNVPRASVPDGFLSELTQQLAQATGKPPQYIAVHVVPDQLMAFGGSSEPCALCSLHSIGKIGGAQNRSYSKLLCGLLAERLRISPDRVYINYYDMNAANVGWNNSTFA

Row | Target | log2 fold change (bafetinib) | log2 fold change [1] | log2 fold change (nilotinib) | log2 fold change [2] | log2 fold change (dasatinib) | log2 fold change [3] | log2 fold change [4] | log2 fold change [5] | log2 fold change (tipifarnib) | log2 fold change (mubritinib)
1 | KIF21A isoform 4 (UniProt Q7Z4S6) | 0.051 | 0.079 | -0.104 | 0.083 | -0.193 | 0.037 | -0.066 | -0.073 | -0.039 | 0.11
2 | MIF (UniProt P14174) | 0.012 | 0.034 | 0.088 | 0 | 0.052 | -0.052 | 0.067 | 0.076 | -0.029 | 0.021
3 | IKZF1 (UniProt Q13422) | -0.062 | -0.004 | 0.237 | -0.347 | -0.121 | -0.112 | 0.072 | 0.119 | -0.026 | -0.07
4 | MAD2L1 (UniProt Q13257) | -0.054 | 0.018 | -0.082 | -0.042 | -0.06 | -0.012 | -0.001 | 0.009 | -0.055 | 0.042
5 | L2HGDH (UniProt Q9H9P8) | -0.089 | -0.037 | 0.06 | 0.002 | -0.046 | -0.002 | 0.077 | 0.053 | 0.021 | 0.061
6 | LUC7L2 (UniProt Q9Y383) | 0.035 | 0.002 | 0.059 | -2.75 (active) | -0.01 | -0.007 | -0.033 | -0.059 | 0.049 | -0.07
7 | MAPKAPK2 (UniProt P49137) | 0.125 | 0.017 | 0.145 | 0.045 | -0.086 | -0.011 | -0.014 | -0.022 | -0.022 | -0.009
8 | MAIP1 (UniProt Q8WWC4) | -0.147 | 0.005 | 0.027 | 0.007 | -0.021 | -0.004 | 0.031 | 0.028 | -0.047 | -0.006
9 | MARK3 (UniProt P27448) | 0.033 | 0.108 | -0.125 | -0.718 (active) | -0.104 | -0.11 | -0.062 | -0.046 | -0.013 | -0.075
10 | MAGI1 (UniProt Q96QZ7) | -0.055 | -0.023 | 0.015 | -0.477 (active) | 0.039 | -0.044 | 0.052 | -0.079 | 0.079 | -0.021
11 | KEL (UniProt P23276) | -0.027 | -0.002 | 0.017 | -0.032 | -0.019 | 0.004 | 0.083 | 0.003 | 0.031 | -0.591 (active)
12 | ILVBL (UniProt A1L0T0) | 0.065 | -0.049 | 0.074 | 0.011 | -0.09 | -0.025 | 0.247 | -0.005 | -0.047 | 0.041
13 | MARCKS (UniProt P29966) | -0.102 | -0.133 | 0.053 | -0.003 | 0.022 | -0.007 | 0.033 | 0.034 | -0.002 | -0.017
14 | KHDRBS1 (UniProt Q07666) | 0.041 | 0.007 | 0.035 | 0.02 | 0.012 | 0.07 | 0.025 | -0.024 | 0.017 | 0.021
15 | MCUR1 (UniProt Q96AQ8) | 0 | 0 | 0.015 | 0.015 | -0.037 | -0.004 | 0.031 | -0.091 | -0.028 | 0.044
16 | IPO11 isoform 2 (UniProt Q9UI26) | -0.056 | 0.045 | 0.012 | -0.03 | -0.049 | 0.039 | -0.008 | -0.029 | -0.132 | 0.069
17 | MAP2K3 isoform 3 (UniProt P46734) | -0.071 | 0.096 | -0.019 | 0.021 | -0.04 | -0.049 | 0.005 | -0.083 | 0.08 | -0.145
18 | KHDC4 (UniProt Q7Z7F0) | -0.051 | 0.057 | 0.063 | -0.054 | -0.009 | -0.053 | -0.006 | -0.053 | -0.133 | 0.004
19 | MGST1 (UniProt P10620) | -0.001 | -0.053 | -0.006 | 0.078 | 0.084 | -0.039 | -0.013 | 0.014 | 0.131 | -0.005
20 | MAPK8 isoform 3 (UniProt P45983) | -0.011 | -0.048 | 0.022 | 0.415 (active) | -0.318 | 0.495 (active) | 0.047 | -0.058 | 0.001 | -0.179
21 | LMNA (UniProt P02545) | -0.011 | -0.025 | 0.065 | -0.116 | 0.097 | -0.179 | -0.04 | -0.043 | 0.064 | -0.069
22 | IPO13 (UniProt O94829) | -0.11 | -0.006 | -0.001 | -0.094 | -0.021 | 0.071 | -0.022 | -0.025 | -0.106 | 0.06
23 | MAP2K2 (UniProt P36507) | -0.081 | 0.007 | -0.003 | -0.154 | -0.092 | -0.018 | 0.023 | 0.098 | 0.015 | 0.017
24 | IPO7 (UniProt O95373) | -0.018 | 0.035 | -0.058 | -0.044 | -0.074 | -0.091 | -0.018 | 0.008 | -0.126 | 0.079
25 | IPO9 (UniProt Q96P70) | 0.019 | 0.031 | -0.016 | -0.06 | 0.04 | 0.011 | -0.069 | -0.06 | -0.084 | -0.005
26 | ME2 (UniProt P23368) | -0.012 | -0.087 | 0.138 | 0.029 | -0.052 | -0.015 | -0.076 | 0.001 | 0.107 | -0.074
27 | LRPPRC (UniProt P42704) | -0.053 | 0.117 | -0.14 | -0.721 | -0.732 | 0.016 | 0.236 | 0.24 | -0.656 | -0.161
28 | LDLR (UniProt P01130) | 0.005 | -0.029 | 0.041 | -0.027 | 0.056 | -0.064 | 0.013 | 0.029 | 0.097 | -0.082
29 | LEO1 (UniProt Q8WVC0) | -0.003 | 0.008 | -0.125 | -0.045 | 0.049 | -0.094 | -0.026 | 0.023 | -0.009 | 0.035
30 | IGF2R (UniProt P11717) | -0.338 (active) | 0.021 | -0.02 | -0.087 | -0.023 | 0.021 | 0 | 0.023 | 0.045 | 0.003

— the supplement of paper PMC10849652
